Measurements: PubChem BioAssay
Activity calls are given as the source filed them.

Columns and labels:
[1] = compounds binding Alexa647 anti-His antibody – biochemical, small-molecule microarray, 635 nm fluorescence, artefact control for SMM control protein annotation, primary screen (AID 1128); conditions: higher = more signal;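 also: score merges feature fluorescence with signal-to-noise for each printed compound spot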
[2] = test system: Human papillomavirus type 1a E7 protein (residues 1-88); assay: HPV1a E7 small-molecule binders, primary screen, biochemical, small-molecule microarray, residues 1-88, 635 nm (AID 1129); conditions: small-molecule microarray binding, fluorescence 635 nm; higher = more signal
[3] = molecular target: Focal adhesion kinase 1 (Homo sapiens) (UniProt Q05397); assay: PTK2 protein binding on printed compound slides – biochemical, small-molecule microarray, 635/667 nm fluorescence, BSA, DTT, primary screen (AID 1130); conditions: 635 nm fluorescence, higher = more signal;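 also: composite of spot emission at 667 nm and signal to noise over triplicate slides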
Sequence of Focal adhesion kinase 1 (Homo sapiens) (Q05397 whole entry, looked up): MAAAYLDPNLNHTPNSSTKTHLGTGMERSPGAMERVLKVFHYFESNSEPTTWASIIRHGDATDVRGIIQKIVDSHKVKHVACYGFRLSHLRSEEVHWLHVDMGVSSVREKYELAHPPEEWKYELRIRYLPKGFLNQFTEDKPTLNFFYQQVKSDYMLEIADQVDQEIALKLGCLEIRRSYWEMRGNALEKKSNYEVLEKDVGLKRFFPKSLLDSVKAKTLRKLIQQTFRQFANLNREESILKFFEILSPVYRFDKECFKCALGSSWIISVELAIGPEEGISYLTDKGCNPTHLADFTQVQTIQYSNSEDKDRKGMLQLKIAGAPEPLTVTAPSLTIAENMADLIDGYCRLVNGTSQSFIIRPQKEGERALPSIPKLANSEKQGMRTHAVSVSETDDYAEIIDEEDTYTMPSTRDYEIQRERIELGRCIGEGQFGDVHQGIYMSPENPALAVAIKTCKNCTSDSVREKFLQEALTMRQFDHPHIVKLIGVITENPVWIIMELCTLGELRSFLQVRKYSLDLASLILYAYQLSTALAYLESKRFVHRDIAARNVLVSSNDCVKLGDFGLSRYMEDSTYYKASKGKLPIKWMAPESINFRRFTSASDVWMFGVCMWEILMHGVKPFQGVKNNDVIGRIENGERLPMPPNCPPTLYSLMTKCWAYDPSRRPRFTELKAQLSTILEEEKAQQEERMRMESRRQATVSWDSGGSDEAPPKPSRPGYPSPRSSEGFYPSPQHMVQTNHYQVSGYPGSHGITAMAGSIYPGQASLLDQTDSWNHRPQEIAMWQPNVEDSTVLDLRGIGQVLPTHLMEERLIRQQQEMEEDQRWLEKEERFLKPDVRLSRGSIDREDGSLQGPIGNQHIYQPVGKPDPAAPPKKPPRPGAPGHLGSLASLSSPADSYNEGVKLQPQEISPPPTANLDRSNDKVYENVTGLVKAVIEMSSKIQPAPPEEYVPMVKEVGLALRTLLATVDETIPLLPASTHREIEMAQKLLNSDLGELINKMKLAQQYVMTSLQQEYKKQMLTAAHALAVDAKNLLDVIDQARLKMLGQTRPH

[4] = test system: Fibrinogen (Alexa647-labelled); assay: Alexa647-fibrinogen binding to printed small molecules – biochemical, small-molecule microarray, 635/667 nm fluorescence, artefact control for SMM control-protein annotation, profiling panel (AID 1131); conditions: fibrinogen-A647 binding fluorescence, higher = more signal;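 also: z-score merges 667 nm fluorescence with per-spot signal-to-noise over triplicate slides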
[5] = molecular target: Follistatin (Homo sapiens) (UniProt P19883); assay: FST protein binding to printed compounds – biochemical, small-molecule microarray, 635/667 nm fluorescence, primary screen (AID 1132); conditions: 635 nm fluorescence, higher = more signal
Sequence of Follistatin (Homo sapiens) (P19883 whole entry, looked up): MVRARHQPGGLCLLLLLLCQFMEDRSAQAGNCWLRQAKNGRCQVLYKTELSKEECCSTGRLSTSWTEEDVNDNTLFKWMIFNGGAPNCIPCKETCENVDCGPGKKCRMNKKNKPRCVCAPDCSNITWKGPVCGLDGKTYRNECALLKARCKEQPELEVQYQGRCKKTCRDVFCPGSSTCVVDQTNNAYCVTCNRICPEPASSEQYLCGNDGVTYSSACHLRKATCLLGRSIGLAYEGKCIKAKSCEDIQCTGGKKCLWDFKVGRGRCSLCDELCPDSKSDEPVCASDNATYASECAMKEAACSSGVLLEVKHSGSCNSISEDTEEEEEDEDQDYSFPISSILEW

[6] = molecular target: Fibroblast growth factor 2 (Homo sapiens) (UniProt P09038); assay: basic fibroblast growth factor binding to printed compounds – biochemical, small-molecule microarray, 635/667 nm fluorescence, primary screen (AID 1133); conditions: FGF2, fluorescence 635/667, higher = more signal
Sequence of Fibroblast growth factor 2 (Homo sapiens) (P09038 whole entry, looked up): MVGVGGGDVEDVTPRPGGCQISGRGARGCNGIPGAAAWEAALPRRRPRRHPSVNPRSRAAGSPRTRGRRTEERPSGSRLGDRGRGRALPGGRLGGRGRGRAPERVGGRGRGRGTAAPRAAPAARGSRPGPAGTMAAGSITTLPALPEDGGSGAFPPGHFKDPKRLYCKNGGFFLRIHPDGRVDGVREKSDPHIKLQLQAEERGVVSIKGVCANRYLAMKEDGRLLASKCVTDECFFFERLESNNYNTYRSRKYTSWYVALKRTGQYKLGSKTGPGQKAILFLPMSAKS

[7] = JC-1 mitochondrial potential readout, lung cancer cells – cell-based, A549, JC-1 fluorescence, basal, 24 h, 100 nL, profiling panel (AID 1138); conditions: higher = more signal;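 also: A549 lung adenocarcinoma cells under basal conditions with no added stimulus; test concentration not given here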
Lefty1 = Lefty1 protein binding to printed compounds – biochemical, small-molecule microarray, 635/667 nm fluorescence, primary screen (AID 1139); conditions: fluorescence 635/667, higher = more signal
[8] = test system: wheat germ agglutinin (Triticum aestivum), Alexa647-labelled; assay: Alexa647-WGA lectin binding to printed small molecules – biochemical, small-molecule microarray, 635/667 nm fluorescence, artefact control for SMM control-protein annotation, profiling panel (AID 1140); conditions: WGA-A647 binding, 635 nm fluorescence, higher = more signal;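 also: score merges 667 nm feature emission with signal to noise over triplicate slides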
[9] = molecular target: Luciferin 4-monooxygenase (Photinus pyralis) (UniProt P08659); assay: inhibition of purified Photinus pyralis luciferase – biochemical, luminescence, purified enzyme, 2006 set, primary screen (AID 1141); conditions: purified firefly luciferase, SteadyGlo luminescence, 30 min; higher = more signal, called active from +8 up or from −8 down;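 also: cell-free assay with purified firefly luciferase at 100 ng per well in PBS; test concentration not given here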
Sequence of Luciferin 4-monooxygenase (Photinus pyralis) (P08659 whole entry, looked up): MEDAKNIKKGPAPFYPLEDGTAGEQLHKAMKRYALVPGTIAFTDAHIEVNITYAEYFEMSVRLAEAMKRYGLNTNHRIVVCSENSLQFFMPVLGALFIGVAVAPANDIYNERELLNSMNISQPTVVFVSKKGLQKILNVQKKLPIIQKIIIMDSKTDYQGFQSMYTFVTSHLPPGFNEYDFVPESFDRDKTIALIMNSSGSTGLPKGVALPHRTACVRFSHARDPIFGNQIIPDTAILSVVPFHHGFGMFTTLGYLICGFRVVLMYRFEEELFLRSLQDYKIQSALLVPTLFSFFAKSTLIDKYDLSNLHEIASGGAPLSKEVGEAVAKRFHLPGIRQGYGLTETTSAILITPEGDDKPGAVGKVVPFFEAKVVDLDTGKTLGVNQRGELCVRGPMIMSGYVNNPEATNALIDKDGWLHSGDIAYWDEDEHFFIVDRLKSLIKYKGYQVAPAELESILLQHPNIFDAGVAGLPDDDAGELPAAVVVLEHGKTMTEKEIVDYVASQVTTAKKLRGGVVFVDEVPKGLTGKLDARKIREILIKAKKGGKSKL

SMILES	composite z-score [1]	composite z-score [2]	composite z-score [3]	composite z-score [4]	composite z-score [5]	composite z-score [6]	z-score [7]	composite z-score (Lefty1)	composite z-score [8]	z-score [9]
COCC(=C=CC[C@H](O)c1cccc(OCCO)c1)C[C@H](O)c1ccccn1	0.344	0.273	-0.296	0.521	1.37	0.89	1.07	1.37	0.613	-0.266 (inactive)
COc1ccc(NN2C(C(O)c3ccco3)C=CC3C(=O)N(C4CCCCC4)C(=O)C32)cc1 (stereo not given)	1.04	1.22	0.653	0.936	1.25	0.484	0.265	0.655	1.19	-0.358 (inactive)
CC(C)C(O)C1C=CC2C(=O)N(C)C(=O)C2N1Nc1ccccc1 (stereo not given)	0.932	1.14	0.746	0.78	0.828	0.0704	-0.219	-0.241	1.23	-0.968 (inactive)
O=C1O[C@@H](c2ccccc2)[C@@H](c2ccccc2)N2[C@@H](c3ccc(O)cc3)[C@]3(C(=O)Nc4ccc(C#CC5=CCCCC5)cc43)[C@@H](C(=O)N3CCN(c4ncccn4)CC3)[C@H]12	0.567	1.19	1.24	0.811	1.22	1.1	-0.367	0.68	0.262	0.745 (inactive)
NC(=O)NCC#Cc1ccc2c(c1)[C@]1(C(=O)N2)[C@H](C(=O)O)[C@H]2C(=O)O[C@H](c3ccccc3)[C@H](c3ccccc3)N2[C@@H]1c1ccccc1OCCO	1.18	0.866	0.129	0.809	1.03	0.836	0.246	1.2	1.16	-4.72 (inactive)
COCCOC(=O)N1C(=O)[C@@]2(c3cc(C#CCNC(N)=O)ccc31)[C@H](C(=O)N1CCCCCCC1)[C@H]1C(=O)O[C@H](c3ccccc3)[C@H](c3ccccc3)N1[C@@H]2c1ccc(O)cc1	-0.269	1	0.478	0.391	1.4	1.24	-0.606	0.742	0.128	-0.352 (inactive)
COCCOC(=O)N1C(=O)[C@@]2(c3cc(C#Cc4ccc(OC)cc4)ccc31)[C@H](C(=O)N1CCN(c3ncccn3)CC1)[C@H]1C(=O)O[C@H](c3ccccc3)[C@H](c3ccccc3)N1[C@@H]2c1ccccc1OCCO	2.03	1.14	0.364	-0.118	0.579	0.238	-0.94	0.305	0.701	0.223 (inactive)
Cc1c(NC(=O)/C(C#N)=C/C=C/c2ccccc2[N+](=O)[O-])c(=O)n(-c2ccccc2)n1C	0.526	0.876	1.01	0.867	0.771	0.334	0.511	0.557	0.154	-4.64 (inactive)
C#CCNC(=O)[C@H](Cc1ccccc1)NC(=O)[C@@H](N=[N+]=[N-])C(C)C	0.141	0.873	0.146	0.694	0.127	0.524	0.332	0.343	0.349	-0.66 (inactive)
CCOc1cc(C(O)C2C=CC3C(=O)N(C)C(=O)C3N2N2CCCCC2)ccc1O (stereo not given)	1	-0.158	0.125	0.498	0.746	0.1	-0.634	0.192	0.335	-0.906 (inactive)
NC(=O)NCC#Cc1ccc2c(c1)[C@]1(C(=O)N2)[C@H](c2ccc(O)cc2)N2[C@H](c3ccccc3)[C@H](c3ccccc3)OC(=O)[C@H]2[C@@H]1C(=O)Nc1nc2ccccc2s1	-0.185	0.622	-0.15	0.666	1.44	1.49	-2.24	0.9	0.717	-1.49 (inactive)
COc1ccc([Si](C)(C)[C@@H]2[C@@H](CCO)O[C@]3(C(=O)N(Cc4cccc(N5C(=O)c6ccccc6Oc6ccccc65)c4)c4ccccc43)[C@H]2C)cc1	0.106	0.502	0.121	-0.0703	-0.672	-0.559	-0.368	0.135	0.413	-1.26 (inactive)
CC(C)CCC[C@@H](C)[C@H]1CC[C@@]2(C)C3=C(CC[C@]12C)[C@@]1(C)CC[C@H](OC(=O)c2ccc(Br)cc2)C(C)(C)C1CC3 (stereo not given in full)	-0.242	0.595	-0.172	0.487	0.485	0.508	0.367	0.573	0.538	-1.28 (inactive)
CCOC(=O)C1=C[C@@H](c2ccccc2)N(S(=O)(=O)c2ccc(C)cc2)[C@H]1c1cccc(Cl)c1	2.44	1.17	0.283	0.612	0.938	0.111	3.78	0.465	1.31	1.18 (inactive)
O=C1c2ccccc2[C@@]2(Cc3ccccc3N(C3CC3)C2=O)[C@H](c2ccc(CO)cc2)N1C1CCCCC1	-1.14	-0.729	-0.375	-0.624	-0.667	-0.329	0.306	-0.825	0.637	0.429 (inactive)
CO[C@H]1O[C@H](CO)[C@@H](OC(=O)Nc2ccccc2-c2ccccc2)[C@H](OC(=O)Nc2ccc3c(c2)OCO3)[C@@H]1OC(=O)Nc1ccc2c(c1)OCO2	0.971	1.27	0.485	0.991	1.24	0.853	1.56	1.16	0.412	-7.93 (inactive)
O=C1NC(=O)C2C1C=CC(C(O)c1ccc(Br)cc1)N2Nc1ccccn1 (stereo not given)	1.32	0.173	0.231	0.995	0.426	0.657	0.631	-0.162	0.806	-1.52 (inactive)
O=C1C[C@@](C(=O)NCC(F)(F)F)(c2ccc([N+](=O)[O-])cc2)[C@@H](c2ccc(CO)cc2)N1C1CCCCC1	2.22	1.22	0.847	0.956	1.47	1.28	0.0267	0.761	0.861	0.414 (inactive)
CC(C)(C)OC(=O)CC[C@@]1(C(=O)O)N=C(c2ccc(OCCCO)cc2)O[C@@H]1c1ccccc1CN=[N+]=[N-]	2.7	0.807	0.399	0.85	0.367	-0.279	0.792	-0.816	0.851	-2.19 (inactive)
CO[C@H]1O[C@H](CO)[C@@H](OC(=O)Nc2ccc(C(F)(F)F)cc2)[C@H](OC(=O)Nc2ccc3c(c2)OCO3)[C@H]1OC(=O)Nc1ccc2c(c1)OCO2	2.97	1.17	1.33	0.806	0.977	0.395	-1.16	0.871	1.07	-7.72 (inactive)
Cc1ccc(S[C@]2(C(=O)NCc3ccccc3)CC(=O)N(C(C)C)[C@@H]2c2ccc(CO)cc2I)cc1	0.257	-0.0754	-0.19	-0.956	-0.289	-1.04	-0.224	-1.17	-0.0961	0.667 (inactive)
O=C1NC(=O)C2C1C=CC(C(O)c1cc(C(F)(F)F)cc(C(F)(F)F)c1)N2Nc1ccc(Cl)cc1Cl (stereo not given)	0.864	1.05	0.46	-0.607	0.109	-0.544	-0.836	-1.03	0.802	0.172 (inactive)
[N-]=[N+]=Nc1ccccc1[C@@H]1OC(c2ccc(OCCCO)cc2)=N[C@]1(CCS(=O)(=O)c1ccccc1)C(=O)NCCN1CCOCC1	0.903	1.28	-0.018	0.962	1.14	-0.29	-0.377	0.393	1.04	-8.81 (active)
Cc1c(NC(=O)/C(C#N)=C/C=C/c2ccc(N(C)C)cc2)c(=O)n(-c2ccccc2)n1C	1.61	1.18	0.0505	0.449	0.763	0.492	1.43	0.517	1.04	-3.99 (inactive)
COc1ccc(C#Cc2ccc3c(c2)[C@]2(C(=O)N3)[C@H](C(=O)N3CCc4cc(OC)c(OC)cc4C3)[C@H]3C(=O)O[C@H](c4ccccc4)[C@H](c4ccccc4)N3[C@@H]2c2ccc(O)cc2)cc1	1.5	1.2	0.735	0.924	0.896	0.465	-1.47	0.374	0.0376	-0.716 (inactive)
CN(C)CCCCNC(=O)[C@H]1C[C@H]2C(=O)N[C@@H](CCCCN(C)C)C(=O)N2[C@H]1c1cccc(OCCO)c1	1.1	0.603	0.29	0.877	1.3	1.23	-0.0557	1.64	1.02	0.709 (inactive)
CCOC(=O)[C@H]1C/C=C/C[C@H](C(=O)OCC)C(=O)O[C@H]2[C@@H](OC)O[C@H](CO)[C@@H](OC(=O)CCc3ccccc3)[C@@H]2OC1=O	0.522	-0.267	-0.542	0.0772	-0.502	-0.924	3.06	-0.172	-0.185	0.418 (inactive)
